Out of some 5,500 compounds screened, about 2,000 (36%) were called active. About 18% were inconclusive and are not listed. No stated cut-off is given here; in the data, active means normalized growth mostly below about 0.91 (no sharp cut-off); inconclusive means no clear call, values can overlap the other calls; inactive means mostly above about 0.92. The list shows a part of the results.
Assay: chemical genetic growth profiling, strain panel (AID 1159580);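 further: tested at 20 µM; growth read once vehicle control cultures reached saturation at 30 °C; 1 = growth at the plate median or of vehicle wells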
Settings: growth OD

Measured: normalized growth

COc1cc([C@@H]2c3cc4c(cc3[C@H](O)[C@H]3COC(=O)[C@@H]23)OCO4)cc(OC)c1OC
inactive: S. cerevisiae deletion strains, locus YKL009W, strain mrt4, stronger effect = lower value 1 | S. cerevisiae deletion strains, locus YKL068W, stronger effect = lower value 0.977 | S. cerevisiae deletion strains, locus YKL085W, strain MDH1 (second series), stronger effect = lower value 1 | S. cerevisiae deletion strains, locus YKL085W, strain MDH1, stronger effect = lower value 1 | S. cerevisiae deletion strains, locus YKL160W, strain elf1, stronger effect = lower value 1.02 | S. cerevisiae deletion strains, locus YKR001C, strain vps1, stronger effect = lower value 0.978 | S. cerevisiae deletion strains, locus YKR026C, strain gcn3, stronger effect = lower value 1.02 | S. cerevisiae deletion strains, locus YKR091W, strain srl3, stronger effect = lower value 1.02 | S. cerevisiae deletion strains, locus YLL001W, strain dnm1, stronger effect = lower value 1.01 | S. cerevisiae deletion strains, locus YLL026W, stronger effect = lower value 1.01 | S. cerevisiae deletion strains, locus YLL041C, strain sdh2, stronger effect = lower value 1.02 | S. cerevisiae deletion strains, locus YLR027C, strain aat2, stronger effect = lower value 1.03 | S. cerevisiae deletion strains, locus YLR039C, strain RIC1, stronger effect = lower value 0.996 | S. cerevisiae deletion strains, locus YLR058C, strain SHM2, stronger effect = lower value 1.01 | S. cerevisiae deletion strains, locus YLR102C, strain apc9, stronger effect = lower value 0.984 | S. cerevisiae deletion strains, locus YLR113W, strain HOG1, stronger effect = lower value 0.997 | S. cerevisiae deletion strains, locus YLR221C, strain rsa3, stronger effect = lower value 0.999 | S. cerevisiae deletion strains, locus YLR258W, strain gsy2, stronger effect = lower value 1.02 | S. cerevisiae deletion strains, locus YLR262C, strain YPT6 (second series), stronger effect = lower value 1.04 | S. cerevisiae deletion strains, locus YLR262C, strain YPT6, stronger effect = lower value 0.991 | S. cerevisiae deletion strains, locus YLR268W, strain sec22, stronger effect = lower value 0.971 | S. cerevisiae deletion strains, locus YLR320W, strain mms22, stronger effect = lower value 1.01 | S. cerevisiae deletion strains, locus YLR330W, strain CHS5, stronger effect = lower value 0.998 | S. cerevisiae deletion strains, locus YLR342W, strain FKS1 (second series), stronger effect = lower value 1.02 | S. cerevisiae deletion strains, locus YLR342W, strain FKS1, stronger effect = lower value 1.02 | S. cerevisiae deletion strains, locus YLR357W, strain rsc2, stronger effect = lower value 1.02 | S. cerevisiae deletion strains, locus YLR370C, strain arc18, stronger effect = lower value 1.03 | S. cerevisiae deletion strains, locus YLR371W, strain rom2, stronger effect = lower value 0.972 | S. cerevisiae deletion strains, locus YLR384C, strain iki3, stronger effect = lower value 1.02 | S. cerevisiae deletion strains, locus YLR418C, strain cdc73, stronger effect = lower value 1.05 | S. cerevisiae deletion strains, locus YML016C, strain PPZ1, stronger effect = lower value 0.997 | S. cerevisiae deletion strains, locus YML032C, strain rad52, stronger effect = lower value 1.02 | S. cerevisiae deletion strains, locus YML120C, strain ndi1, stronger effect = lower value 1.01 | S. cerevisiae deletion strains, locus YML124C, strain tub3, stronger effect = lower value 0.993 | S. cerevisiae deletion strains, locus YMR058W, strain fet3, stronger effect = lower value 1.02 | S. cerevisiae deletion strains, locus YMR078C, strain ctf18, stronger effect = lower value 0.991 | S. cerevisiae deletion strains, locus YMR125W, strain sto1, stronger effect = lower value 1.02 | S. cerevisiae deletion strains, locus YMR129W, stronger effect = lower value 1.02 | S. cerevisiae deletion strains, locus YMR205C, strain PFK2, stronger effect = lower value 1.02 | S. cerevisiae deletion strains, locus YMR223W, strain ubp8, stronger effect = lower value 1.01 | S. cerevisiae deletion strains, locus YMR231W, strain pep5, stronger effect = lower value 1.03 | S. cerevisiae deletion strains, locus YMR263W, strain SAP30, stronger effect = lower value 1.01 | S. cerevisiae deletion strains, locus YMR307W, strain GAS1, stronger effect = lower value 1.05 | S. cerevisiae deletion strains, locus YNL067W, strain RPL9B, stronger effect = lower value 1.01 | S. cerevisiae deletion strains, locus YNL071W, strain lat1, stronger effect = lower value 1.02 | S. cerevisiae deletion strains, locus YNL153C, strain GIM3, stronger effect = lower value 1.03 | S. cerevisiae deletion strains, locus YNL183C, strain NPR1, stronger effect = lower value 0.904 | S. cerevisiae deletion strains, locus YNL209W, strain ssb2, stronger effect = lower value 1.01 | S. cerevisiae deletion strains, locus YNL233W, strain BNI4, stronger effect = lower value 1.01 | S. cerevisiae deletion strains, locus YNL248C, strain rpa49, stronger effect = lower value 1.01 | S. cerevisiae deletion strains, locus YNL250W, strain rad50, stronger effect = lower value 0.95 | S. cerevisiae deletion strains, locus YNL271C, strain bni1, stronger effect = lower value 0.993 | S. cerevisiae deletion strains, locus YNL298W, strain CLA4, stronger effect = lower value 0.997 | S. cerevisiae deletion strains, locus YNL307C, strain MCK1, stronger effect = lower value 0.992 | S. cerevisiae deletion strains, locus YNL322C, strain KRE1 (second series), stronger effect = lower value 1.01 | S. cerevisiae deletion strains, locus YNL322C, strain KRE1, stronger effect = lower value 1 | S. cerevisiae deletion strains, locus YNR049C, strain mso1, stronger effect = lower value 1.02 | S. cerevisiae deletion strains, locus YNR052C, strain pop2, stronger effect = lower value 1.01 | S. cerevisiae deletion strains, locus YOL012C, strain htz1 0.992 | S. cerevisiae deletion strains, locus YOL147C, strain pex11, stronger effect = lower value 0.993 | S. cerevisiae deletion strains, locus YOR001W, strain rrp6, stronger effect = lower value 1.04 | S. cerevisiae deletion strains, locus YOR061W, strain CKA2, stronger effect = lower value 1 | S. cerevisiae deletion strains, locus YOR069W, strain VPS5, stronger effect = lower value 0.991 | S. cerevisiae deletion strains, locus YOR070C, strain gyp1, stronger effect = lower value 1.02 | S. cerevisiae deletion strains, locus YOR080W, strain dia2, stronger effect = lower value 1.03 | S. cerevisiae deletion strains, locus YOR083W, strain WHI5, stronger effect = lower value 1.02 | S. cerevisiae deletion strains, locus YOR106W, strain vam3, stronger effect = lower value 1.04 | S. cerevisiae deletion strains, locus YOR136W, strain idh2, stronger effect = lower value 0.98 | S. cerevisiae deletion strains, locus YOR144C, strain elg1, stronger effect = lower value 1 | S. cerevisiae deletion strains, locus YOR184W, strain ser1, stronger effect = lower value 0.999 | S. cerevisiae deletion strains, locus YOR231W, strain MKK1, stronger effect = lower value 0.996 | S. cerevisiae deletion strains, locus YOR265W, strain rbl2, stronger effect = lower value 1.02 | S. cerevisiae deletion strains, locus YOR270C, strain vph1, stronger effect = lower value 1.03 | S. cerevisiae deletion strains, locus YOR290C, strain snf2, stronger effect = lower value 1.01 | S. cerevisiae deletion strains, locus YOR316C, strain cot1, stronger effect = lower value 0.995 | S. cerevisiae deletion strains, locus YPL051W, strain arl3, stronger effect = lower value 1.02 | S. cerevisiae deletion strains, locus YPL055C, strain LGE1, stronger effect = lower value 1.02 | S. cerevisiae deletion strains, locus YPL078C, strain atp4, stronger effect = lower value 1.02 | S. cerevisiae deletion strains, locus YPL106C, strain sse1, stronger effect = lower value 1 | S. cerevisiae deletion strains, locus YPL240C, strain hsp82, stronger effect = lower value 1.02 | S. cerevisiae deletion strains, locus YPL241C, strain CIN2, stronger effect = lower value 1 | S. cerevisiae deletion strains, locus YPL256C, strain CLN2, stronger effect = lower value 0.967 | S. cerevisiae deletion strains, locus YPR119W, strain clb2, stronger effect = lower value 0.986 | S. cerevisiae deletion strains, locus YPR141C, strain kar3, stronger effect = lower value 0.988 | S. cerevisiae deletion strains, locus YPR163C, strain tif3, stronger effect = lower value 0.996 | S. cerevisiae deletion strains, locus YPR167C, strain met16, stronger effect = lower value 0.989 | S. cerevisiae deletion strains, strain wtn01, stronger effect = lower value 0.945 | S. cerevisiae strains, strain wild type, stronger effect = lower value 1.02

Reference: PubChem BioAssay AID1159580 (chemical genetic matrix, 2015)
